Source: PubChem BioAssay
FBW7 act – human FBW7 E3 ligase activation, primary screen. Q969H0. 0.13% of 650,000 active. normalized activity (activation), % at 26.1 µM. AID 1259310. AlphaScreen FBW7–phospho-cyclin E peptide binding, activator screen; in the data active = normalized activity above about 1.9%;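 note: purified mutant Fbw7 with reduced substrate affinity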
Target sequence (Q969H0 whole entry, looked up): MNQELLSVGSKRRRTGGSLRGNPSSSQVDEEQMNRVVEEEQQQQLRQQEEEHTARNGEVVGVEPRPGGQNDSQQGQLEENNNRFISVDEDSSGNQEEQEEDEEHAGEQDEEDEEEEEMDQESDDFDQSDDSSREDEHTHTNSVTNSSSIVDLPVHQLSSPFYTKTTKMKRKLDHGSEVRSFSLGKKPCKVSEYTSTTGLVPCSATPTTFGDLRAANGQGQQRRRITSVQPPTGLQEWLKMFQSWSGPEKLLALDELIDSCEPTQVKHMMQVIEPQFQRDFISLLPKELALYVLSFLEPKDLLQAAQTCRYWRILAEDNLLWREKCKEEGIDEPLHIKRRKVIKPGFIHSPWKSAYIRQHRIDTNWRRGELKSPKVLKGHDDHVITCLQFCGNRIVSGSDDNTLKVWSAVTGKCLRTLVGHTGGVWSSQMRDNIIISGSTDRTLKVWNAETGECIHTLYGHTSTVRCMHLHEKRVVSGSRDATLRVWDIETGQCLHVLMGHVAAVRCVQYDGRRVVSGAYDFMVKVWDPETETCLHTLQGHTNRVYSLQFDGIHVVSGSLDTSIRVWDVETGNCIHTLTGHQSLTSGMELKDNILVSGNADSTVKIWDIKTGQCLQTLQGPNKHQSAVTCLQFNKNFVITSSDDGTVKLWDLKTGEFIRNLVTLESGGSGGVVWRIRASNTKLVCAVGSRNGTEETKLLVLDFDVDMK
GPR151 ag – activates the human receptor GPR151; Q8TDV0; PathHunter beta-arrestin GPR151 cells, luminescence; activation, % at 11.2 µM; 1% of 650,000 active; AID 1508602; in the data active = activation above about 4.9%;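 note: 0% = median of compound wells and 100% = cells with positive control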
TEAD-YAP inh – TEAD-YAP interaction inhibition | HEK-TIYL cells, TEAD-Gal4/YAP UAS-luciferase luminescence | inhibition, % at 9.12 µM | 1.4% of 640,000 active; in the data active = inhibition above about 32%;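 note: 0% = median of test compound wells and 100% = reference inhibitor wells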
MITF primary – blocks human microphthalmia-associated transcription factor; inhibition, % at 2.6 µM; 0.91% of 650,000 active; AlphaScreen MITF homodimerization, bead proximity signal; AID 1259374; O75030; in the data active = inhibition above about 50%;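 note: 0% = vehicle wells with protein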
Active calls of the source: *; . = not tested or not shown. Hits are enriched below; roughly 3.5% of the tested compounds scored in any of these assays.

SMILES | FBW7 act | GPR151 ag | TEAD-YAP inh | MITF primary
CCOC(=O)c1sc(NC(=O)c2cc([N+](=O)[O-])ccc2Sc2nnnn2C)cc1C | 0.2 | 0.1 | 8.3 | 13.2
COCCCN1C(=O)CC(CC(=O)N2CCN(C(C)=O)CC2)(c2ccccc2Cl)C1=O (configuration not stated) | -0.1 | 0.7 | 4.5 | 3.0
COc1cccc2sc(N(C)c3ccccc3)nc12 | -0.1 | -2.1 | 46.8* | -4.0
CCOC(=O)C1=C(C)N=c2s/c(=C/c3ccc(O)cc3)c(=O)n2C1c1ccc(F)cc1 (configuration not stated) | 0.0 | -0.2 | -54.0 | -16.5
CCCNc1nc(-c2ccc(C(N)=O)cc2)nc2c1ncn2-c1ccccc1 | 0.0 | 1.1 | 52.2* | -7.0
Cc1ccc(S(=O)(=O)N2CCCCC2CCNC(=O)C(=O)NCc2cccs2)cc1 (configuration not stated) | 0.8 | 0.0 | 48.4* | 9.1
CCN(CC)c1ccc(C(=O)Nc2cc(C(=O)N3CCOCC3)ccc2N2CC3CC(C2)c2cccc(=O)n2C3)cc1 (configuration not stated) | -0.1 | 0.3 | 69.2* | -2.2
Cc1cc(C)cc(NC(=O)c2nccnc2CO)c1 | 0.0 | -0.8 | 2.0 | -0.6
Cc1csc(NC(=O)c2sc3nc(C)c4c(c3c2N)CCCC4)n1 | 0.0 | 0.3 | 94.3* | -2.8
O=C(c1ccc(S(=O)(=O)c2ccc(Br)cc2)c([N+](=O)[O-])c1)N1CCCC1 | 0.7 | 0.1 | 32.1* | 15.2
CCOc1ccc(NC(=O)c2c(NC(=O)CC)sc3c2CCC(C(C)(C)C)C3)cc1 (configuration not stated) | 0.1 | 0.1 | 5.8 | 12.5
N#Cc1cc2cc3c(cc2nc1SCC(=O)NCCc1ccccc1)OCCO3 | 0.1 | 1.1 | 34.4* | 17.6
COc1ccc(C(=O)NC(c2ccc(C)cc2)c2cc(Cl)c3cccnc3c2O)cc1 (configuration not stated) | -0.1 | 0.8 | 10.4 | 14.8
COc1ccccc1CNC(=O)c1ccc2cncc(-c3ccccc3)c2n1 | 0.2 | -0.1 | 64.7* | 11.3
CC(C)(C)NCCCOc1ccc(C(C)(C)C)cc1 | 0.0 | -0.4 | 1.7 | -1.8
CC1(CNc2nc3nonc3nc2N2CCCCCC2)COC1 | 0.0 | 0.8 | 3.2 | -17.9
COc1cc(CCC(=O)Nc2nnc(C)s2)cc(OC)c1OC | -0.1 | 0.6 | 55.4* | 2.0
Cc1cc(N2CCCCC2)nc(NCc2ccccc2)n1 | -0.3 | 2.3 | 47.7* | -11.1
CCCNc1nc(NCCCN2CCCC2=O)nc2c1ncn2-c1ccsc1 | -0.1 | -0.6 | 47.6* | 7.6
CC(=O)NC(c1ccco1)c1ccc2cccnc2c1O (configuration not stated) | -1.8 | 0.1 | 44.3* | 77.3*
CCN(CC)S(=O)(=O)c1ccc(N=Cc2c(O)[nH]c(=S)[nH]c2=O)cc1 | 0.0 | -0.8 | 0.6 | 1.4
CC(=O)Nc1n[nH]c2nc(C)cc(C(F)(F)F)c12 | 0.0 | 1.5 | 13.2 | 3.5
O=C(CSc1nc2[nH]ncc2c(=O)n1-c1ccc(Cl)cc1)Nc1ccc(Oc2ccccc2)cc1 | -0.2 | 0.3 | 11.2 | -1.0
CCOC(=O)C1CCCN(C(=O)c2ccc(Cl)cc2[N+](=O)[O-])C1 (configuration not stated) | 0.0 | -0.5 | -6.9 | -2.9
CC(C)(C)c1ccc(-c2nc3cc(NC(=S)NC(=O)c4ccco4)ccc3o2)cc1 | 1.0 | 4.7 | 43.4* | 12.7
SMILES | FBW7 act | GPR151 ag | TEAD-YAP inh | MITF primary
CN(C)C(=O)c1ccc(S(=O)(=O)NCc2ccncc2)cc1 | 0.1 | 0.0 | 36.8* | 7.3
CO[C@H](C(=O)[C@@H](O)[C@@H](C)O)[C@@H]1Cc2cc3cc(O[C@H]4C[C@@H](O[C@H]5C[C@@H](O)[C@H](O)[C@@H](C)O5)[C@H](O)[C@@H](C)O4)c(C)c(O)c3c(O)c2C(=O)[C@H]1O[C@H]1C[C@@H](O[C@H]2C[C@@H](O[C@H]3C[C@](C)(O)[C@H](O)[C@@H](C)O3)[C@@H](O)[C@@H](C)O2)[C@H](O)[C@@H](C)O1 | -0.3 | -2.2 | 92.2* | 35.6
Cc1cc(C)cc(N2C(=O)C3C4CCC(C4)C3C2=O)c1 (configuration not stated) | 0.0 | 2.2 | 4.8 | -12.7
CCC(C(=O)O)N1C(=O)/C(=C\c2ccc(C)o2)SC1=S (configuration not stated) | -0.1 | -1.0 | 0.4 | 62.0*
O=S(=O)(Cc1ccc(Cl)cc1)NCc1nc(-c2ccncc2)n[nH]1 | 0.0 | 0.4 | 1.4 | 2.8
CCCOc1ccc(/C(O)=C2/C(=O)C(=O)N(Cc3cccnc3)C2c2ccc(Br)cc2)c(C)c1 (configuration not stated) | -0.1 | 0.3 | -2.5 | 0.8
COc1ccc2c(=O)c(-c3ccccc3)coc2c1 | 0.0 | -8.6 | 29.4 | 2.2
C=CCSC1=C(C#N)C(c2ccc(OCc3ccccc3)cc2)CC(=O)N1 (configuration not stated) | 0.1 | -0.1 | 32.9* | -9.9
COc1ccc(/C=N/NC(=O)c2[nH]nc3c2CCc2ccccc2-3)cc1OC | 0.1 | -1.6 | 45.8* | 11.7
Oc1cccc(Nc2nc(-c3ccncc3)cs2)c1 | -0.2 | -0.9 | 3.1 | 6.0
COc1ccc(-c2cnc3ccc(NC4CCC(O)CC4)nn23)cn1 (configuration not stated) | 0.0 | 1.9 | 35.9* | -13.0
CC#CCN1c2ccccc2[C@]23CCC(=O)N(CCOC)C2=NC(C(=O)OC)=C(C(=O)OC)[C@H]13 | -0.3 | 1.7 | . | -6.0
CCOc1cc(/C=C2/N=C(c3cccs3)OC2=O)ccc1OS(C)(=O)=O | -0.1 | -0.7 | 6.5 | 0.7
CC(C)(C)OC(=O)N[C@@H](c1ccccc1)c1nc(-c2ccc(Br)cc2)no1 | 0.0 | -1.1 | -5.8 | 7.7
OCCCNc1ccc2ncc(-c3ccc4c(c3)OCO4)n2n1 | 0.1 | 0.6 | 61.0* | -9.5
O=C(O)c1ccc(S(=O)(=O)c2ccc(F)cc2)c([N+](=O)[O-])c1 | 0.4 | -1.0 | -3.9 | 9.7
CCCCC1CCC(C(=O)Nc2nnc(SCC(=O)NCC3CCCO3)s2)CC1 (configuration not stated) | 0.0 | 1.1 | -2.8 | -11.9
CCS(=O)(=O)C1=NN2C(=N)/C(=C\c3ccc(Br)o3)C(=O)N=C2S1 | -0.6 | -0.4 | -0.2 | 77.7*
CC(C)Oc1ccc(/C=C/c2ccc3cccc(O)c3n2)cc1 | 0.1 | -8.7 | 79.7* | 5.3
COc1nc(NCC(C)C)nc(Oc2ccc(=O)n(-c3ccccc3)n2)n1 | 2.4* | 0.4 | 5.5 | 3.4
COc1ccc(CN2CCN(C3CCN(Cc4ccccc4)CC3)CC2)cc1OC | 0.0 | 0.3 | 0.5 | 21.1
COc1ccccc1NC(=O)/C=C/c1cccc([N+](=O)[O-])c1 | -0.1 | 1.4 | 0.4 | 18.4
CN(C)c1ccc(/C=C(/NC(=O)c2ccccc2Br)C(=O)Nc2ccc(Br)cc2Br)cc1 | -0.1 | -0.7 | 0.9 | -4.7
O=C(CCl)N1CCN(c2ccc([N+](=O)[O-])cc2)CC1 | 0.3 | 0.0 | 33.9* | 7.4
COc1ccc(C2CC(=O)C3=C(C2)NC(C)=C(C(=O)OC(C)C)C3c2cccc(Cl)c2)cc1OC (configuration not stated) | 0.6 | 0.4 | 45.9* | 4.7
c1cc(-c2cncc(N3CCOCC3)c2)nc(Nc2ccc(-c3cnn(CCN4CCOCC4)c3)cc2)n1 | 0.9 | -1.4 | 96.0* | 17.1
Cc1ccc(Nc2nc(-c3c(C)nc4sccn34)cs2)c(C)c1 | -0.1 | 0.8 | 50.3* | -2.6
CC1CCc2cc(F)cc3c(O)c(C(=O)Nc4ccccn4)c(=O)n1c23 (configuration not stated) | 2.0* | 0.2 | 10.2 | 7.7
CCN(CC)CCCn1c(-c2ccc(Cl)cc2)cn2c3ccccc3nc12 | 1.4 | -0.3 | 1.8 | -2.6
O=C(c1ccc(S(=O)(=O)c2ccc(Br)cc2)c([N+](=O)[O-])c1)N1CCCCCC1 | 0.1 | 0.7 | 34.9* | 14.9
